Tests used:
Experiment in all cases: log2 ratio of Biotin-Ahx-Ub-VS probe labelling (fragment/DMSO); higher = less target engagement (more negative = stronger competition), active = hit call of the paper (q ≤ 0.05, log2 ratio ≤ -1)
Details in all cases: compound concentration: 200 uM; treatment time: 3 h
USP19 = target: T1, USP19 (UniProt O94966)
T1 sequence (whole entry): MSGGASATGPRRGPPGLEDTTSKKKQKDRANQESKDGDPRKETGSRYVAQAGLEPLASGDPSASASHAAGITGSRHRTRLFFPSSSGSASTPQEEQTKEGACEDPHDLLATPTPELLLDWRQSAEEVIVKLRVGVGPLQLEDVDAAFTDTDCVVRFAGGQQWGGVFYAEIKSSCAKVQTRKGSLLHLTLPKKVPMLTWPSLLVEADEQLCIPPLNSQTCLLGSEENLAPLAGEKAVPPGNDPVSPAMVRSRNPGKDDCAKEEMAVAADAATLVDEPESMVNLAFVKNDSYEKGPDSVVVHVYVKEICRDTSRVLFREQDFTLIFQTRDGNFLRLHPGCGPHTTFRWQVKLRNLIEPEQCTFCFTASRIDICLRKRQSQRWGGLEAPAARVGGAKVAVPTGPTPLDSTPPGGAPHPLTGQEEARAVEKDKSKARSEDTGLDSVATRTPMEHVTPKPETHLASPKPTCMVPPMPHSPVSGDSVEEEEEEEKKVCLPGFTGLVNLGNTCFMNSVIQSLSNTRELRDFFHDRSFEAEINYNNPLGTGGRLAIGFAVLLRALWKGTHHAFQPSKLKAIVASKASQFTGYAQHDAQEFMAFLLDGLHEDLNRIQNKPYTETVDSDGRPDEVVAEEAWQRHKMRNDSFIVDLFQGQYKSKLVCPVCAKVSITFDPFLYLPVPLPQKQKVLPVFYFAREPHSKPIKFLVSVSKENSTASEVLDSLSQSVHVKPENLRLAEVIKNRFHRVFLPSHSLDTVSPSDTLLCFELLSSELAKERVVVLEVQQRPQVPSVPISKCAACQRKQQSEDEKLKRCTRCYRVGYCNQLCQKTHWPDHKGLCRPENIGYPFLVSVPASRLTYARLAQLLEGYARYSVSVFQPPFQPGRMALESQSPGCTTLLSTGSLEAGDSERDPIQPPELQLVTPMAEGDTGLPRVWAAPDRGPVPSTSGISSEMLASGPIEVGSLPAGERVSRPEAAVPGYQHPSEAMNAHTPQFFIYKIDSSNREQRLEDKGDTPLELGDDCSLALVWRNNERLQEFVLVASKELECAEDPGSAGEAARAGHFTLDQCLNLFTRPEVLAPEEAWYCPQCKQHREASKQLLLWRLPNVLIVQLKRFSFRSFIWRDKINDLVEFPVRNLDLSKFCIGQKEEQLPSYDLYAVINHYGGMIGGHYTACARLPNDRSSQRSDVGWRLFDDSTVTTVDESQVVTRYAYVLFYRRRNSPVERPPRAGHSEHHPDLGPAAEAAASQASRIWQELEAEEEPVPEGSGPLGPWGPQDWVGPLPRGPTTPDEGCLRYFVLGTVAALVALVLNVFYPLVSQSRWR
Method in brief: (§1)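 Triplicate samples of HEK293T lysate, 495 µg each, received fragment at 200 µM or vehicle for 3 h, followed by Biotin-Ahx-Ub-VS (0.5 µM final) for 1 h. After NeutrAvidin enrichment of labelled DUBs and LysC/trypsin digestion, peptides were run by diaPASEF LC-MS/MS. The values are average log2 fragment/vehicle ratios from global-median-normalised Spectronaut label-free quantities, tested by unpaired t-test on proteins having ≥2 unique peptides.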

USP24 = USP24 (UniProt Q9UPU5)
USP24, sequence (Q9UPU5 whole entry): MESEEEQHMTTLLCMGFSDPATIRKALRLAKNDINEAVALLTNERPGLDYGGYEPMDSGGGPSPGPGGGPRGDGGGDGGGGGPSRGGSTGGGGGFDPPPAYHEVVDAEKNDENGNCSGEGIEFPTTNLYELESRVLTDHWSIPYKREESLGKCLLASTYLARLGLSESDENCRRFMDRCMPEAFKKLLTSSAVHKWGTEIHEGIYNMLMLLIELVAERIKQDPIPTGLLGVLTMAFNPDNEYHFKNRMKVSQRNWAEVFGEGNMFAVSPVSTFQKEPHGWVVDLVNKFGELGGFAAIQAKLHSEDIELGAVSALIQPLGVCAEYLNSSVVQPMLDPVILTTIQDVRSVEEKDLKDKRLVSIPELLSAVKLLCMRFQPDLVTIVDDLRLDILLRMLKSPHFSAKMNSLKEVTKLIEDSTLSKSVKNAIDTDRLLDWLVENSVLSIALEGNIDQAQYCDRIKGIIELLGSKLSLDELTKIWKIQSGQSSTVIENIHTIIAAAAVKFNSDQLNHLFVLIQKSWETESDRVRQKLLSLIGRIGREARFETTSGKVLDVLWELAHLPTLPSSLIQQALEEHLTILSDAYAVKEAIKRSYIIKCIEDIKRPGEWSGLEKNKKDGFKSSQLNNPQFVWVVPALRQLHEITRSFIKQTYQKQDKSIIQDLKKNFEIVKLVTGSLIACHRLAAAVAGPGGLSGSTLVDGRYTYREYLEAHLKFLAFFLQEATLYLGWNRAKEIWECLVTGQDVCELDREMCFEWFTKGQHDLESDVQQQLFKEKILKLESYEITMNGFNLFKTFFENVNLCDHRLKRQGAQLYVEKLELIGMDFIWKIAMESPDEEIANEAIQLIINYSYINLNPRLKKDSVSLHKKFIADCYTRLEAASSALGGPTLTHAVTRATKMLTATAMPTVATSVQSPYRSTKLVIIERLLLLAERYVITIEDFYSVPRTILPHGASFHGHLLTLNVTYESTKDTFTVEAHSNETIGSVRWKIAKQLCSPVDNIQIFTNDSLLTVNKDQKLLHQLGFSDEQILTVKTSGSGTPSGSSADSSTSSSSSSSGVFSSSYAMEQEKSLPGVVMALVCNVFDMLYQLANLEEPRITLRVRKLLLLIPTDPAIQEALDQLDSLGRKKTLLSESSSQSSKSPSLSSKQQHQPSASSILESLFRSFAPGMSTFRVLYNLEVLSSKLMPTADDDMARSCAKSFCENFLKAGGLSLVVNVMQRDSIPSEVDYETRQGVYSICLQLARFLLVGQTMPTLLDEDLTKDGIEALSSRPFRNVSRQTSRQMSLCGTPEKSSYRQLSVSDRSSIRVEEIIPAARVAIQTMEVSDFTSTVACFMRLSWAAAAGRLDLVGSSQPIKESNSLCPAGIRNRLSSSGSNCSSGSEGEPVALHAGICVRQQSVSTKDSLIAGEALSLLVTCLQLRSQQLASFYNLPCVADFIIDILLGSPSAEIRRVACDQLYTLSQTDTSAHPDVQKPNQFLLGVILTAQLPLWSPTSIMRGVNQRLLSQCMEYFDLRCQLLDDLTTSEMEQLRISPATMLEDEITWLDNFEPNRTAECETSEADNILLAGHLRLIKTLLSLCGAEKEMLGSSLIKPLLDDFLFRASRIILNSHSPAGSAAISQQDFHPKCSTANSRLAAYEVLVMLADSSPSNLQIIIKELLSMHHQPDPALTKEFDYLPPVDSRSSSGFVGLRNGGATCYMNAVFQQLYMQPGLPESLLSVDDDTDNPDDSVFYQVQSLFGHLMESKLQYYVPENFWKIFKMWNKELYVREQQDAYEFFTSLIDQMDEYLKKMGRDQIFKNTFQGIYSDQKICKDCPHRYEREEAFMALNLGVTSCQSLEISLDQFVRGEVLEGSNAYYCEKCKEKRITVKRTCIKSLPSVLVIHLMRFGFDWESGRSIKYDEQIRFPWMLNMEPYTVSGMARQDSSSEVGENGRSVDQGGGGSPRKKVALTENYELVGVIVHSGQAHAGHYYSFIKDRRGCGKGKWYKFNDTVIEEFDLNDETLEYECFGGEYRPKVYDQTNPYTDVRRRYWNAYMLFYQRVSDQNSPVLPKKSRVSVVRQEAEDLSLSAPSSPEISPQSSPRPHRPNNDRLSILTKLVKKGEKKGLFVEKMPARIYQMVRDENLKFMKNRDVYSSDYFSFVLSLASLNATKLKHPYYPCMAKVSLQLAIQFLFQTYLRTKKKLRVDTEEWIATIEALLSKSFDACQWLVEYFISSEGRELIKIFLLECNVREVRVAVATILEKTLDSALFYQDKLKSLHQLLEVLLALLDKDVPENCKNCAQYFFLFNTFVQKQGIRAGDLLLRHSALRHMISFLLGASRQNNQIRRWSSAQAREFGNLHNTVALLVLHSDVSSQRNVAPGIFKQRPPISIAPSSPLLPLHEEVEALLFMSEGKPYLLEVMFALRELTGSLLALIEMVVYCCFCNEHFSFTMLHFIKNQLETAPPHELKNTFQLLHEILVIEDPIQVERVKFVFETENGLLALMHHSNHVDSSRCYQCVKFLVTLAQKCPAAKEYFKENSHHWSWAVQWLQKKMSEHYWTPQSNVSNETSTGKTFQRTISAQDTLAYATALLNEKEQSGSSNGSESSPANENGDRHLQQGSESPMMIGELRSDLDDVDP
Method in brief: as §1

USP25 = target: T2, USP25 (UniProt Q9UHP3)
T2 sequence (whole entry): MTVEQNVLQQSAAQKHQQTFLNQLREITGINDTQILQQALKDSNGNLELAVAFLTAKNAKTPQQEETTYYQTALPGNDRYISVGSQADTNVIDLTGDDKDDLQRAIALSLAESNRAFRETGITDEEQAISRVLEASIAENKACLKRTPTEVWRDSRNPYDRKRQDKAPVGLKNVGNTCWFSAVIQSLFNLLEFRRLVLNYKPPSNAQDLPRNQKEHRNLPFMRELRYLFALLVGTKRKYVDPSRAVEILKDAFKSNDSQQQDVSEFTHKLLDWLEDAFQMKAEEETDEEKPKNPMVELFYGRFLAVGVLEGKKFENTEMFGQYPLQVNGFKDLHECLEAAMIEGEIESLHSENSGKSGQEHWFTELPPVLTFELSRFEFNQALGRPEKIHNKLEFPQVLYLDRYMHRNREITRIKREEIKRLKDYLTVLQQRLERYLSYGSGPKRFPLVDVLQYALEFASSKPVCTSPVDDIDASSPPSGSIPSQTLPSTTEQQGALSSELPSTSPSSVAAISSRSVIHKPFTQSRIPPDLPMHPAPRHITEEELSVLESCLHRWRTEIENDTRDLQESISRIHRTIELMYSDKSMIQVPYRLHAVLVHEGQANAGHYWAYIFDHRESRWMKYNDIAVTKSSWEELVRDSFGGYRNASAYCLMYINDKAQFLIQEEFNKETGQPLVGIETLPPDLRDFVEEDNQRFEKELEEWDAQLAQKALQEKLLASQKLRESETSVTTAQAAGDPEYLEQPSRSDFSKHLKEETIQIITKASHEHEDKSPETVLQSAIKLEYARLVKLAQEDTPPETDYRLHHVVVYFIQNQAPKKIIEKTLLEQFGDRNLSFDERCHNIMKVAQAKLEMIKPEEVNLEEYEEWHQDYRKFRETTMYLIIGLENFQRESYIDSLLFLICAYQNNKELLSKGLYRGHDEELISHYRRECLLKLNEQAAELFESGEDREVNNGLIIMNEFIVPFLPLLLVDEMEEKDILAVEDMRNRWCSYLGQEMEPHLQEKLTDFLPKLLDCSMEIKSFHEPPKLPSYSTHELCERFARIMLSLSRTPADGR
Method in brief: as §1

USP28 = target: T3, USP28 (UniProt Q96RU2)
T3 sequence (whole entry): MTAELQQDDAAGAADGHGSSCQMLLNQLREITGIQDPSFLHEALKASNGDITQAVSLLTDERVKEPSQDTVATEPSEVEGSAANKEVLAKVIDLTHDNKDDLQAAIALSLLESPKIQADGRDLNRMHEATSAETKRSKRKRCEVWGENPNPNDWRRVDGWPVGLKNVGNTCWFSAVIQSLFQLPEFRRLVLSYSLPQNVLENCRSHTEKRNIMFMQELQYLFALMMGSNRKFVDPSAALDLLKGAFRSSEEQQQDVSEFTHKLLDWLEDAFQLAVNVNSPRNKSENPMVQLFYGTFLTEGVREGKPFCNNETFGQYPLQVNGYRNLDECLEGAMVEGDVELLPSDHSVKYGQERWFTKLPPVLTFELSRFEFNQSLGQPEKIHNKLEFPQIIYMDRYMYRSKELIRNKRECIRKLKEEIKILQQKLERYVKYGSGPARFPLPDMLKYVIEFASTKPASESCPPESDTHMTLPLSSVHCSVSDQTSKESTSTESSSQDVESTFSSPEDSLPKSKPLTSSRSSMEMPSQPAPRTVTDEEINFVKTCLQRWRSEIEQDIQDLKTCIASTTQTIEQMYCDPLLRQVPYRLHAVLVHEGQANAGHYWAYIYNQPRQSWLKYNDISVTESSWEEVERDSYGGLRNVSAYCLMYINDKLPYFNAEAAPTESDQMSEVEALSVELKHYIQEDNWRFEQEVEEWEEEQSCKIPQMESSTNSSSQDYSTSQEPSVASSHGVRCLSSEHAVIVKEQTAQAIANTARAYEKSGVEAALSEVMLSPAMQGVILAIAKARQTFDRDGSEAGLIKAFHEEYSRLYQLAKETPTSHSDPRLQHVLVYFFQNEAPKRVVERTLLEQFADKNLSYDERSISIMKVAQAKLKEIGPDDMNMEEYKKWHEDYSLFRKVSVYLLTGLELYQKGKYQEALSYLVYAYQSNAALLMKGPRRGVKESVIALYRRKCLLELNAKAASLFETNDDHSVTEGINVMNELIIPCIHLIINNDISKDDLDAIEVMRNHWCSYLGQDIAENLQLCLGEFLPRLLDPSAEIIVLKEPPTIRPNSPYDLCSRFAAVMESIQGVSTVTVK
Method in brief: as §1

Measured: log2 ratio of Biotin-Ahx-Ub-VS probe labelling

O=C(CCl)NC1(c2ccc3c(c2)OCCO3)CCCC1
inactive: USP19 -0.103 | USP24 -0.451 | USP25 -0.337 | USP28 -0.402
